# PfHsp90 set2: growth inhibition of PfHsp90-expressing yeast, primary screen, antimalarial PfHsp90 inhibitor project, S. cerevisiae, BacTiter-Glo luminescence, single point, set 2. 310,000 compounds, 0.32% hits. BacTiter-Glo ATP, 48 h; yeast lacking PDR1 and PDR3 efflux regulators. inhibition, % at 9.4 µM;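 active means every replicate shows inhibition above about 80%, whatever the replicate mean, limit read from the data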;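 further: 0% = DMSO neutral controls and 100% = 20 µM radicicol positive controls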
# NALP3 yeast inh: NALP3 inflammasome inhibitors in reconstituted yeast, primary screen, luminescence, uHTS; 330,000 compounds, 0.39% hits; Yeast reconstituted NLRP3/ASC/caspase-1, beta-gal luminescence, 24 h; inhibition, % at 10 µM;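 active means inhibition of 50% or more; inactive means inhibition below 50%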;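 further: plate controls were induced DMSO wells for no effect and uninduced yeast grown without galactose for full effect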
# TIM10 inh: growth inhibitors of isogenic TIM10 control yeast, primary screen, counter-screen for tim10-1 yeast inhibitor project, luminescence, uHTS; inhibition, % at 10 µM; S. cerevisiae TIM10 strain growth, BacTiter-Glo luminescence, 24 h; 330,000 compounds, 1.4% hits;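 active means inhibition of 40% or more at the single tested concentration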;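 further: wild-type TIM10 isogenic control strain grown at permissive 25 °C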
# SKKanGAS inh: S. pyogenes SKKanGAS growth inhibitors in kanamycin, primary screen, streptokinase expression inhibitor project, SKKanGAS strain, BacTiter-Glo luminescence; inhibition, % at 7.5 µM; AID 1662, 2009; 300,000 compounds, 1.3% hits; 6 h;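 active means mean replicate score, as percent of positive control median, at least 50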;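 further: strain carries kanamycin resistance gene driven by streptokinase promoter and grows in 40 µg/ml kanamycin; loss of luminescence reflects streptokinase promoter inhibition or plain growth inhibition; 0% = median of DMSO wells and 100% = positive control at its reference dose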
# tim23-1 inh: growth inhibitors of tim23-1 mutant yeast, primary screen, luminescence, uHTS. 330,000 compounds, 1.3% hits. S. cerevisiae tim23-1 growth, BacTiter-Glo luminescence, 24 h. inhibition, % at 20 µM. AID 463212, 2010;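 active means growth inhibition of the mutant yeast at or above 50%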;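 further: temperature-sensitive mutant grown at 25 °C; plate controls were DMSO-treated mutant yeast for no effect and medium wells lacking yeast for full effect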
# tim10-1 inh: growth inhibitors of tim10-1 mutant yeast, primary screen, luminescence, uHTS; S. cerevisiae tim10-1 ts strain growth, BacTiter-Glo, 24 h; inhibition, % at 20 µM; 330,000 compounds, 2.2% hits;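 active means inhibition of at least 40%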;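 further: mutant grown at 25 °C; 0% = DMSO wells with yeast and 100% = wells holding no yeast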
# tim23-1 confirm: tim23-1 mutant yeast growth inhibitors, confirmation, luminescence, single concentration. shares compounds with tim23-1 inh. S. cerevisiae tim23-1 growth, BacTiter-Glo luminescence, 24 h. inhibition, % at 20 µM. 4,400 compounds, 83% hits. AID 463218, 2010;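 active means inhibition above about 39% in either of two replicate wells at 20 µM, limit read from the data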;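 further: temperature-sensitive tim23-1 mutant grown at 25 °C; 0% = DMSO wells with yeast and 100% = medium wells without yeast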
# * = called active by the depositor; / = no result given. An excerpt weighted towards active compounds, which were near 4.5% of everything screened.
SMILES,PfHsp90 set2,NALP3 yeast inh,TIM10 inh,SKKanGAS inh,tim23-1 inh,tim10-1 inh,tim23-1 confirm
CCN(CC)S(=O)(=O)c1ccc(N2CC(C(=O)N3Cc4ccccc4CC3C(N)=O)CC2=O)cc1 (configuration not stated),/,13,5,/,9,9,/
CCn1c(SCC(=O)Nc2nc3ccc(C)cc3s2)nc2c(c1=O)SC(C)C2 (configuration not stated),-49,12,-4,19,52*,33,47*
O=C(NC1CCN(S(=O)(=O)c2ccccc2)CC1)c1cccc(F)c1,-13,9,8,-13,12,6,/
COCC(=O)N1CCC(Oc2ccc(C(=O)N3CCN(C)C[C@@H]3C(C)C)cc2)CC1,9,9,-4,-1,-8,-6,/
COc1cc2[nH]c(C(=O)N3CCN(c4ccccc4F)CC3)cc2c(OC)c1OC,-4,2,24,-2,51*,37,38
Cc1ccc(-c2cc(C(=O)N(C)CC(=O)Nc3ccccc3Br)c3ccccc3n2)o1,/,15,20,20,22,19,/
CN1CCSc2ccc(C(=O)NCc3cccc(Br)c3)cc21,12,11,28,0,53*,37,50*
CCOC(=O)Nc1ccc2c(c1)Nc1ccccc1S2,2,1,36,16,62*,33,52*
COC(=O)c1ccc(-n2c(C)cc(C(=O)CCl)c2C)cc1,-71,-73,33,-50,52*,7,30
Cc1ccc(NC(=S)NCCc2c[nH]c3ccccc23)cc1,-11,6,-17,-1,-54,6,/
COc1ccccc1NS(=O)(=O)c1cccc(NC(=O)c2cc3ccccc3oc2=O)c1,-36,-3,-22,10,-24,-32,/
CC(=O)N/C(=C\c1ccccc1)C(=O)OCC(=O)c1c(N)n(C)c(=O)n(C)c1=O,-12,9,-6,/,1,-17,/
COc1ccc(NS(=O)(=O)c2cc(NC(=O)c3ccc(=O)[nH]n3)ccc2C)cc1,/,11,20,/,9,11,/
COc1ccc(Cl)cc1S(=O)(=O)NC(C)C(=O)NCc1cccnc1 (configuration not stated),-3,7,-6,-2,-7,-12,/
CC(C)CCN1C(=O)c2cccc3c(N)ccc(c23)C1=O,-6,10,14,-7,65*,39,47*
O=C(CCCl)Nc1nc2c(s1)CCc1ccccc1-2,-13,37,36,23,70*,37,74*
CN(C)CCCN(C(=O)c1ccc2c(c1)OCCO2)c1nc2cc3c(cc2s1)OCO3,19,10,7,0,8,10,/
COc1ccc(-c2cc(CCC(=O)N3CCN(c4cc(C)ccc4C)CC3)[nH]n2)cc1,-10,/,21,/,44,16,/
O=C(Cc1ccc(F)cc1)Nc1ccc(Cl)cn1,3,24,-4,7,11,-7,/
CC(C)(C)c1ccc(C(=O)NNC(=O)c2ccc(Cl)cc2)cc1,4,41,-15,7,9,-16,/
CCOc1ccccc1C(=O)N/N=C/c1coc2ccc(C)cc2c1=O,-1,7,18,/,64*,28,66*
COc1ccc(CN(C)CC(=O)NCC(=O)Nc2c(C)cccc2C)cc1,2,7,-1,/,-2,5,/
Nc1cccc(-c2nc3ccc(C(=O)c4ccccc4)cc3[nH]2)c1,3,8,21,9,55*,4,56*
CC(NC(=O)COC(=O)C12CC3CC(CC(Br)(C3)C1)C2)c1ccccc1 (configuration not stated),-19,16,6,/,34,9,/
N/C(Cc1ccc(Cl)c(Cl)c1)=N\OC(=O)c1ccc(Br)o1,95*,4,-12,-8,77*,40,80*
SMILES,PfHsp90 set2,NALP3 yeast inh,TIM10 inh,SKKanGAS inh,tim23-1 inh,tim10-1 inh,tim23-1 confirm
CCn1c(SCC(=O)N2CCC(C)CC2)nc2c(c1=O)SCC2,-13,4,-5,2,15,10,/
CC(OC(=O)CCN=C1NS(=O)(=O)c2ccccc21)C(=O)Nc1ccc(N(C)C)cc1 (configuration not stated),-16,12,-2,1,-3,-19,/
COc1ccc(/C=C2\COc3ccccc3C2=O)c(OC)c1,2,35,22,-1,55*,15,50*
NC(=S)N/N=C/c1ccc(-c2ccc(Cl)c(Cl)c2)o1,-149,18,27,-18,58*,39,60*
Cc1ccc(NC(=O)Nc2c(C)n(C)n(-c3ccccc3)c2=O)cc1,-2,1,7,-1,94*,-4,15
O=C(N/N=C/c1coc2ccccc2c1=O)c1ccc(Cl)cc1,13,6,21,-9,54*,25,43*
COc1ccc(/C=C(\C#N)c2nc3ccccc3[nH]2)cc1O,-4,31,-4,-2,51*,-29,43*
Cc1ccccc1[C@@]1(C)ON(c2ccccc2C(F)(F)F)C1=O,1,16,33,/,56*,9,46*
Cc1ccc(S(=O)(=O)NC(CC(C)C)C(=O)N2CCC(C)CC2)cc1 (configuration not stated),18,-4,26,-2,54*,27,39*
N=C1/C(=C\c2coc3ccccc3c2=O)C(=O)N=C2SC=CN12,8,-9,8,20,65*,22,71*
CC[C@]12C(=O)N(C)C[C@H]([C@@H]3C(=O)N(C)C(=O)[C@@H]31)N2C(=O)c1ccc(C)cc1,-6,/,/,/,/,/,/
COCCn1c(-c2ccc(-c3ccc([N+](=O)[O-])cc3Br)o2)nc2c1c(=O)[nH]c(=O)n2CC(C)C,-29,10,-3,16,31,26,/
Oc1ccc(-c2nc3ccccc3s2)cc1,5,37,30,14,69*,36,64*
CC(C)CN1Cc2ccccc2Oc2cc(Br)ccc2S1(=O)=O,-11,/,-3,/,51*,18,24
O=C(c1cc2ccccc2cc1O)N1CCN(c2ccc([N+](=O)[O-])cc2)CC1,-11,3,6,-2,2,20,/
COc1cccc(C2=NN(C(=O)c3ccco3)C(c3ccco3)C2)c1 (configuration not stated),-14,7,11,3,52*,33,41*
O=C(Nc1cc(-c2ccccc2)[nH]n1)c1ccccc1,7,28,32,18,52*,-47,56*
